What all share (experiment): yeast three-hybrid, YBZ-1, SC-Leu-His + 0.5 mM 3-AT, 4 days
What all share (details): tags: N-Gal4 AD-HA kept; label: inside an RPR1-promoter hybrid RNA with tandem MS2 sites; ssRNA

The target of one test is PUM1 PUF domain R5-MKR (Homo sapiens, UniProt Q14671 828-1176, C1007M;R1008K;Q1011R). The procedure, abridged:
(§1)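 The interaction score is the log change in how often each variant appears, from input to selection. Frequencies came from PCR-amplified, Illumina-sequenced repeat regions of Pumilio-1 PUF domain libraries grown in strain YBZ-1 (LexA–MS2 coat fusion, HIS3 reporter) alongside matching RNA elements. Input plates were SC-Leu and selection plates were SC-Leu-His + 0.5 mM 3-AT, each for four days, and the log2 calculation used a pseudocount of 1 where a variant was absent.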

A further test addresses PUM1 PUF domain R5-PWL (Homo sapiens, UniProt Q14671 828-1176, C1007P;R1008W;Q1011L). The procedure, abridged: as §1
The target in a further test is PUM1 PUF domain R3-QRR (Homo sapiens, UniProt Q14671 828-1176, C935Q;Q939R). The procedure, abridged:
as §1

In a further test the target is PUM1 PUF domain R5-GQQ (Homo sapiens, UniProt Q14671 828-1176, C1007G;R1008Q). The procedure, abridged: as §1
Another test concerns the target PUM1 PUF domain R5-EKL (Homo sapiens, UniProt Q14671 828-1176, C1007E;R1008K;Q1011L). The procedure, abridged:
as §1

In another test the target is PUM1 PUF domain R1-NFR (Homo sapiens, UniProt Q14671 828-1176, S863N;R864F;Q867R). The procedure, abridged:
as §1

In another test the target is PUM1 PUF domain R4-ALG (Homo sapiens, UniProt Q14671 828-1176, N971A;H972L;Q975G). The procedure, abridged: as §1
Another test deals with PUM1 PUF domain R5-VRV (Homo sapiens, UniProt Q14671 828-1176, C1007V;Q1011V). The procedure, abridged: as §1
For another test, the target named is T1, PUM1 PUF domain R6-DWQ (Homo sapiens, UniProt Q14671 828-1176, N1043D;Y1044W).
T1 sequence: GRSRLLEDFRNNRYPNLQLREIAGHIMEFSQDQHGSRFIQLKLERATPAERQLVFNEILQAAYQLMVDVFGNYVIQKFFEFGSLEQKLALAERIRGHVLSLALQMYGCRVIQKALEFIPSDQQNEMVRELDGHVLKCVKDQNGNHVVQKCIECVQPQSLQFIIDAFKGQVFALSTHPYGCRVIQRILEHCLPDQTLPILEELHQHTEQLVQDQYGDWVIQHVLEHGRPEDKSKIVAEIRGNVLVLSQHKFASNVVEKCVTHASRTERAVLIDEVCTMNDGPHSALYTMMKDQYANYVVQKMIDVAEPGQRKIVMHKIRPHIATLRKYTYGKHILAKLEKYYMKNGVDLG
The procedure, abridged:
as §1

The target in another test is PUM1 PUF domain R5-GYV (Homo sapiens, UniProt Q14671 828-1176, C1007G;R1008Y;Q1011V). The procedure, abridged:
as §1

On to “GGCUAGAACUAGUGGAUCCCCCGGCGCCCGGCGGCUCGAGCCCGGGUAAGUGUUAAUAGUCUGCAUGCCGCCGGGCGCCAUGCCUGCAGGUCGACUCUAGAAAACAUG”, for which the figures for the binding signal in the test with PUM1 PUF domain R5-MKR and with PUM1 PUF domain R5-PWL were 1.52 log2 enrichment (interaction score) and 3.31 log2 enrichment (interaction score), respectively.

As for “GGCUAGAACUAGUGGAUCCCCCGGCGCCCGGCGGCUCGAGCCCGGGUAAGUGUAAGUAGUCUGCAUGCCGCCGGGCGCCAUGCCUGCAGGUCGACUCUAGAAAACAUG”, the binding signal with PUM1 PUF domain R3-QRR was 3.94 log2 enrichment (interaction score).

On to “GGCUAGAACUAGUGGAUCCCCCGGCGCCCGGCGGCUCGAGCCCGGGUAAGUGUCAAUAGUCUGCAUGCCGCCGGGCGCCAUGCCUGCAGGUCGACUCUAGAAAACAUG”, for which the figures for the binding signal with PUM1 PUF domain R5-MKR, with PUM1 PUF domain R5-GQQ and with PUM1 PUF domain R5-EKL were 2.84 log2 enrichment (interaction score), 4.12 log2 enrichment (interaction score) and 2.47 log2 enrichment (interaction score), respectively.

Take “GGCUAGAACUAGUGGAUCCCCCGGCGCCCGGCGGCUCGAGCCCGGGUAAGUGUAAUUAGUCUGCAUGCCGCCGGGCGCCAUGCCUGCAGGUCGACUCUAGAAAACAUG”: in the test with PUM1 PUF domain R3-QRR, the binding signal was 4.3 log2 enrichment (interaction score).

For the sequence “GGCUAGAACUAGUGGAUCCCCCGGCGCCCGGCGGCUCGAGCCCGGGUAAGUGUAAAUCGUCUGCAUGCCGCCGGGCGCCAUGCCUGCAGGUCGACUCUAGAAAACAUG”, in the test with PUM1 PUF domain R1-NFR, the binding signal is 6.39 log2 enrichment (interaction score).

As to “GGCUAGAACUAGUGGAUCCCCCGGCGCCCGGCGGCUCGAGCCCGGGUAAGUGUAAAUAGUCUGCAUGCCGCCGGGCGCCAUGCCUGCAGGUCGACUCUAGAAAACAUG”, the binding signal in the test with PUM1 PUF domain R4-ALG is 2.12 log2 enrichment (interaction score); in the test with PUM1 PUF domain R5-VRV, 3.36 log2 enrichment (interaction score); in the test with PUM1 PUF domain R6-DWQ, 2.34 log2 enrichment (interaction score).

As for “GGCUAGAACUAGUGGAUCCCCCGGCGCCCGGCGGCUCGAGCCCGGGUAAGUGCAAAUAGUCUGCAUGCCGCCGGGCGCCAUGCCUGCAGGUCGACUCUAGAAAACAUG”, the binding signal in the test with PUM1 PUF domain R6-DWQ was 2.44 log2 enrichment (interaction score).

“GGCUAGAACUAGUGGAUCCCCCGGCGCCCGGCGGCUCGAGCCCGGGUAAGUGUGAAUAGUCUGCAUGCCGCCGGGCGCCAUGCCUGCAGGUCGACUCUAGAAAACAUG”: the binding signal with PUM1 PUF domain R5-GYV is 2.9 log2 enrichment (interaction score).

Values taken from article PMC8384837, “Expanding the binding specificity for RNA recognition by a PUF domain”.
